This passage reports outcome and AC50 results from PubChem BioAssay (EPA / NIEHS).

Inconclusive results are not listed. Calls of active or inactive are those of the source. How the source made its calls, unless noted: active means hit-call score of the fitted dose curve at least 0.9, where 1 is the maximum; inconclusive means response in the unintended direction; inactive means score below 0.9.

Experiment [1] can be described thus: BSK_3C_VCAM1: BioMAP Diversity Plus: 3C Assay for Vascular cell adhesion molecule 1 (VCAM1) Biomarker Activity (AID 2282999; active means hit-call score of the fitted dose curve at least 0.9, where 1 is the maximum; inactive means score below 0.9). The note with it: BioMAP 3C HUVEC, VCAM1 ELISA, cytokine-stimulated; actives raise or lower the signal. Summed up: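 Human umbilical vein endothelial cells (3C system), biomarker read by ELISA 24 h after dosing; bidirectional fit against DMSO baseline. Cytotoxicity tracked by SRB total-protein staining in parallel cultures at biomarker time.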
(An ELISA detects its analyte on a solid surface through an enzyme-linked reagent.)

Experiment [2] can be described thus: BSK_4H_Eotaxin3: BioMAP Diversity Plus: 4H Assay for Eotaxin 3 Biomarker Activity (AID 2283000; active means hit-call score of the fitted dose curve at least 0.9, where 1 is the maximum; inactive means score below 0.9;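 further: CCL26 protein level quantified by ELISA in parallel with SRB cytotoxicity check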). The note with it: primary human endothelial cells (HUVEC); actives raise or lower the signal. Summed up: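 ELISA quantitation of CCL26 (Eotaxin-3) protein from chemically dosed human vascular endothelial cells at 24 h; increases and decreases both scored relative to DMSO-treated baseline.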

Experiment [3] addresses human Peroxisome Proliferator-activated Receptor alpha (PPARa), PPARA (gene 5465) (UniProt Q07869). Put plainly: ATG_PPARa_TRANS: Attagene TRANS-FACTORIAL HepG2 Assay for human Peroxisome Proliferator-activated Receptor alpha (PPARa) (AID 2283001).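 On AC50: potency for gain of reporter signal over DMSO so agonist or activator.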 The method in brief: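 HepG2 cells transiently transfected with multiplexed GAL4-UAS reporters driven by exogenous chimeric NR-Gal4 proteins; reporter mRNA measured after 24 h dosing. Read-out by RT-PCR, 6-FAM labelling, HpaI digestion and capillary electrophoresis; gain of signal versus DMSO.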

The target of experiment [4] is human Peroxisome Proliferator-activated Receptor delta (PPARd), PPARD (gene 5467) (UniProt Q03181). Put plainly: ATG_PPARd_TRANS: Attagene TRANS-FACTORIAL HepG2 Assay for human Peroxisome Proliferator-activated Receptor delta (PPARd) (AID 2283002). The method in brief: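 Fluorescence from capillary electrophoresis of labelled RT-PCR reporter fragments gives the signal; DMSO sets baseline. Cells: HepG2 transiently carrying GAL4-UAS reporter units plus chimeric nuclear receptor-Gal4 proteins, exposed to chemicals for 24 h.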

Read-out in experiment [5]: Intercellular Adhesion Molecule 1 (ICAM1), ICAM1 (gene 3383)
In words: BSK_3C_ICAM1: BioMAP Diversity Plus: 3C Assay for Intercellular Adhesion Molecule 1 (ICAM1) Biomarker Activity (AID 2283003; active means hit-call score of the fitted dose curve at least 0.9, where 1 is the maximum; inactive means score below 0.9). The note with it: primary human endothelial cells (HUVEC); actives raise or lower the signal. Summed up: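 ICAM-1 levels measured by ELISA after HUVEC cultures in the 3C system had been dosed for 24 h. Gain or loss of signal relative to DMSO was fitted in both directions.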

The target in experiment [6] is human Retinoic Acid Receptor beta (RARb), RARB (gene 5915) (UniProt P10826). In words: ATG_RARb_TRANS: Attagene TRANS-FACTORIAL HepG2 Assay for human Retinoic Acid Receptor beta (AID 2283004). Summed up:
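Fluorescent capillary-electrophoresis detection of GAL4-UAS reporter mRNA defines the endpoint, with induction over DMSO-treated wells scored as activity. Transiently transfected human hepatoma HepG2 cells expressing exogenous NR–Gal4 proteins are exposed to test chemicals for 24 h.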

Experiment [7] concerns the target Retinoic acid receptor alpha (Homo sapiens) (UniProt P10276). In words: ATG_RARa_TRANS: Attagene TRANS-FACTORIAL HepG2 Assay for human Retinoic Acid Receptor alpha (RARa) (AID 2283005).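 On AC50: potency for increased reporter signal meaning RARa activation over DMSO.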 Summed up:
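HepG2 transiently transfected with multiplex GAL4-UAS reporter units including a human RARa–GAL4 chimera; 24 h compound exposure. Reporter mRNA quantified by RT-PCR, 6-FAM labeling and capillary electrophoresis; gain of signal versus DMSO.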

A short description of experiment [8]: BSK_3C_Proliferation: Cell Proliferation Assessment in the BioMAP Diversity Plus: 3C Assay (AID 2283006; active means hit-call score of the fitted dose curve at least 0.9, where 1 is the maximum; inactive means score below 0.9). The conditions noted are these: primary human endothelial cells (HUVEC). Summed up: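 Read-out is total protein by SRB absorbance at 560 nm, taken as a proxy for relative cell number. Primary human umbilical vein endothelium cultured below confluence was dosed for 48 h, TCA-fixed and SRB-stained; curves were fitted bidirectionally versus DMSO.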

For experiment [9], the target named is Peroxisome proliferator-activated receptor gamma (Homo sapiens) (UniProt P37231). In words: ATG_PPARg_TRANS: Attagene TRANS-FACTORIAL HepG2 Assay for human Peroxisome Proliferator-activated Receptor-gamma (PPARg) (AID 2283007). Summed up: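 Liver-derived HepG2 cells expressing an exogenous NR-Gal4 chimera alongside GAL4-UAS reporter genes; 24 h exposure. Fluorescence of reporter RT-PCR products, separated by capillary electrophoresis, gives mRNA induction relative to DMSO.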

Experiment [10] has as its target Nuclear receptor subfamily 1 group I member 2 (Homo sapiens) (UniProt O75469). Put plainly: ATG_PXR_TRANS: Attagene TRANS-FACTORIAL HepG2 Assay for human Pregnane X Receptor (PXR) (AID 2283008). Summed up: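 Read-out is fluorescence of labelled reporter cDNA fragments separated by capillary electrophoresis after RT-PCR and HpaI digestion. Source: HepG2 cells carrying PXR-GAL4/UAS reporter constructs, treated 24 h; activity fitted upward relative to DMSO.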

The target in experiment [11] is human RAR-related Orphan Receptor beta (RORb), RORB (gene 6096) (UniProt Q92753). In words: ATG_RORb_TRANS: Attagene TRANS-FACTORIAL HepG2 Assay for human RAR-related Orphan Receptor beta (RORb) (AID 2283010). Summed up: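 Readout is reporter-gene mRNA induction, detected as fluorescence after RT-PCR and capillary electrophoresis, fitted for gain of signal against DMSO controls. Transiently transfected HepG2 liver cells carrying GAL4-UAS reporter constructs were treated for 24 hours.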

Experiment [12] addresses Retinoic acid receptor RXR-alpha (Homo sapiens) (UniProt P19793). In words: ATG_RXRa_TRANS: Attagene TRANS-FACTORIAL HepG2 Assay for human Retinoid X Receptor alpha (RXRa) (AID 2283012). The method in brief: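 Transient transfection of human HepG2 with multiple GAL4-UAS reporter constructs; 24 h compound exposure; total RNA isolated, reverse-transcribed, PCR-amplified, 6-FAM labelled, HpaI-cut, resolved by capillary electrophoresis. Positive-direction fit versus DMSO.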

Experiment [13] concerns the target human Retinoid X Receptor beta (RXRb), RXRB (gene 6257) (UniProt P28702). In words: ATG_RXRb_TRANS: Attagene TRANS-FACTORIAL HepG2 Assay for human Retinoid X Receptor beta (RXRb) (AID 2283013). Summed up: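 Transfect HepG2 with GAL4-UAS multi-reporter constructs (chimeric NR-Gal4, TRANS format); dose compound 24 h; isolate RNA, RT-PCR, FAM primer extension, HpaI digest; quantify by capillary electrophoresis; positive direction vs DMSO.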

The target in experiment [14] is human Thyroid Receptor alpha (THRa1), THRA (gene 7067) (UniProt P10827). Put plainly: ATG_THRa1_TRANS: Attagene TRANS-FACTORIAL HepG2 Assay for human Thyroid Receptor alpha (THRa1) (AID 2283014). The method in brief: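 Measured here is mRNA from a GAL4-UAS reporter in transfected HepG2 cells carrying a Gal4-fused receptor, 24 h post-dose. DMSO served as negative control and baseline.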

Read-out in experiment [15]: E-selectin (Homo sapiens) (UniProt P16581)
In words: BSK_3C_Eselectin: BioMAP Diversity Plus: 3C Assay for Eselectin Biomarker Activity (AID 2283015; active means hit-call score of the fitted dose curve at least 0.9, where 1 is the maximum; inactive means score below 0.9;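 further: cell surface E-selectin protein quantified by ELISA 24 h after dosing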). The conditions noted are these: primary human endothelial cells (HUVEC); actives raise or lower the signal. Summed up: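 Endpoint derived by bidirectional fitting against DMSO vehicle; signal is ELISA-detected E-selectin from primary HUVEC at 24 h post-dosing, with parallel SRB staining (0.1% SRB, 560 nm) flagging cytotoxicity.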

Read-out in experiment [16]: Monocyte Chemoattractant Protein-1 (MCP1), CCL2 (gene 6347)
In words: BSK_3C_MCP1: BioMAP Diversity Plus: 3C Assay for Monocyte Chemoattractant Protein-1 (MCP1) Biomarker Activity (AID 2283017; active means hit-call score of the fitted dose curve at least 0.9, where 1 is the maximum; inactive means score below 0.9). The note with it: primary human endothelial cells (HUVEC); actives raise or lower the signal. The method in brief: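 Using human vascular primary endothelium, researchers measured MCP-1 by ELISA 24 h after treatment, with DMSO serving as negative control for bidirectional fitting.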

Read-out in experiment [17]: Monocyte Chemoattractant Protein-1 (MCP1), CCL2 (gene 6347)
Put plainly: BSK_4H_MCP1: BioMAP Diversity Plus: 4H Assay for Monocyte Chemoattractant Protein-1 (MCP1) Biomarker Activity (AID 2283018; active means hit-call score of the fitted dose curve at least 0.9, where 1 is the maximum; inactive means score below 0.9). The note with it: primary human endothelial cells (HUVEC); actives raise or lower the signal. Summed up:
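ELISA read-out of MCP-1 from human vascular endothelial primary cells taken at 24 hours after compound exposure. Activity was fitted in both directions relative to DMSO, which served as negative control.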

Experiment [18] concerns the target human Retinoic Acid Receptor gamma (RARg), RARG (gene 5916) (UniProt P13631). In words: ATG_RARg_TRANS: Attagene TRANS-FACTORIAL HepG2 Assay for human Retinoic Acid Receptor gamma (RARg) (AID 2283009). The method in brief:
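Transient transfection of HepG2 with multi-reporter constructs, then 24 h chemical treatment. Total RNA isolated, reverse-transcribed, PCR-amplified, fluorescently labelled and resolved by capillary electrophoresis; activity scored as mRNA induction versus DMSO.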

In experiment [19] the target is human RAR-related Orphan Receptor gamma (RORg), RORC (gene 6097) (UniProt P51449). Put plainly: ATG_RORg_TRANS: Attagene TRANS-FACTORIAL HepG2 Assay for human RAR-related Orphan Receptor gamma (RORg) (AID 2283011). Summed up: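 Chimeric RORg-Gal4 transactivation in transfected HepG2; 24 h exposure; RT-PCR/capillary electrophoresis readout of reporter mRNA, DMSO baseline.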

Read-out in experiment [20]: Interleukin-1 alpha (IL1a), IL1A (gene 3552)
In words: BSK_BE3C_IL1a: BioMAP Diversity Plus: BE3C Assay for Interleukin-1 alpha (IL1a) Biomarker Activity (AID 2283016; active means hit-call score of the fitted dose curve at least 0.9, where 1 is the maximum; inactive means score below 0.9). The note with it: primary human bronchial epithelial cells; actives raise or lower the signal. Summed up:
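BE3C primary human bronchial epithelium; cpd 24 h; IL-1a by ELISA; bidirectional fit vs DMSO; parallel SRB (0.1% SRB, 10% TCA fix, 560 nm) for cytotoxicity.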

Sequence of human Retinoic Acid Receptor gamma (RARg), RARG (gene 5916) (P13631 whole entry, looked up): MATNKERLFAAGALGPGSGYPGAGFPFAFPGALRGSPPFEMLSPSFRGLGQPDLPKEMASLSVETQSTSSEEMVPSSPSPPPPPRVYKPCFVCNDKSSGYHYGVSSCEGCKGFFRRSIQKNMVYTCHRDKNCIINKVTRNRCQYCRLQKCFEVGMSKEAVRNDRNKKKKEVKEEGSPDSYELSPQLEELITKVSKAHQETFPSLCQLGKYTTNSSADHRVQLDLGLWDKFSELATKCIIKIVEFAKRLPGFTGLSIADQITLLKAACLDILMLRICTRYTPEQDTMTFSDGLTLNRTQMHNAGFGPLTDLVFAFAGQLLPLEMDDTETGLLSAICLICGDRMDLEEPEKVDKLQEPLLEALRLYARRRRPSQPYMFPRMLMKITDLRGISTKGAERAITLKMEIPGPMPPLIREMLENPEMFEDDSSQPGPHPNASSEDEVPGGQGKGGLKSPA
Sequence of human Retinoid X Receptor beta (RXRb), RXRB (gene 6257) (P28702 whole entry, looked up, the tested form may be a part): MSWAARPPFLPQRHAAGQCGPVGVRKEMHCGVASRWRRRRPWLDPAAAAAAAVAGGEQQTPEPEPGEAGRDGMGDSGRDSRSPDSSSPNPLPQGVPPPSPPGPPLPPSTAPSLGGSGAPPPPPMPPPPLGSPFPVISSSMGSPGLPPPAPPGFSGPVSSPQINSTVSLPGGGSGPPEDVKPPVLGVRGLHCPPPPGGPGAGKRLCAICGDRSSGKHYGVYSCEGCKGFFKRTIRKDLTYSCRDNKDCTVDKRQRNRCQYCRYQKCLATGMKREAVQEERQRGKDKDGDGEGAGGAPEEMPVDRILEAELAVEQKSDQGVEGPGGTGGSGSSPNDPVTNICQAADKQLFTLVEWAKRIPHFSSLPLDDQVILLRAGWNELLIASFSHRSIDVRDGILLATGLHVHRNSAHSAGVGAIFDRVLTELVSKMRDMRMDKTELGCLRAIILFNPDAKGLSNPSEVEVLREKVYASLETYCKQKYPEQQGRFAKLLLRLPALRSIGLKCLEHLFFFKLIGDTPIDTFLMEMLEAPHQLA
Sequence of Retinoic acid receptor alpha (Homo sapiens) (P10276 whole entry, looked up, the tested form may be a part): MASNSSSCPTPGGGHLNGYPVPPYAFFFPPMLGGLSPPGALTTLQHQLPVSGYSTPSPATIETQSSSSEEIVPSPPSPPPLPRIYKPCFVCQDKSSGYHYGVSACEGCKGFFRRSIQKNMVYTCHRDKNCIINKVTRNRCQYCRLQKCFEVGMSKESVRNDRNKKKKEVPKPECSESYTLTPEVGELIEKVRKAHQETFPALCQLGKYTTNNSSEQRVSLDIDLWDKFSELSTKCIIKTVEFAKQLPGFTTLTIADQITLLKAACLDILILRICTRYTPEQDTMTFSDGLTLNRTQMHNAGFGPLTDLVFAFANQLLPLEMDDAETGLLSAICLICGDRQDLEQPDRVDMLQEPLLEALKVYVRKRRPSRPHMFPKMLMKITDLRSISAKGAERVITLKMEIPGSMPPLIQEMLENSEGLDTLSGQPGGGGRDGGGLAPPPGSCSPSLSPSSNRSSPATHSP
Sequence of human Peroxisome Proliferator-activated Receptor alpha (PPARa), PPARA (gene 5465) (Q07869 whole entry, looked up, the tested form may be a part): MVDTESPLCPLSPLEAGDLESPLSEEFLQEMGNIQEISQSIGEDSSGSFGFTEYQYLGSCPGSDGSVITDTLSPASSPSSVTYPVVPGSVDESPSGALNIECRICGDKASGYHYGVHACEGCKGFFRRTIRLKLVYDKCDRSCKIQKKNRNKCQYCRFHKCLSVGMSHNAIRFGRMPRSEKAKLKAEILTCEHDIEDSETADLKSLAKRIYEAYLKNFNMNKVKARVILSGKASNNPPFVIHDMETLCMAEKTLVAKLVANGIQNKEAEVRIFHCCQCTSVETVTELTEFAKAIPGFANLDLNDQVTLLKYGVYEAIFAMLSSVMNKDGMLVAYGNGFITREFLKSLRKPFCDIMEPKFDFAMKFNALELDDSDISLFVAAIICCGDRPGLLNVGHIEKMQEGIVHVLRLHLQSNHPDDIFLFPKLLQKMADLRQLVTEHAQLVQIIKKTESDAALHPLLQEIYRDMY
Sequence of Peroxisome proliferator-activated receptor gamma (Homo sapiens) (P37231 whole entry, looked up, the tested form may be a part): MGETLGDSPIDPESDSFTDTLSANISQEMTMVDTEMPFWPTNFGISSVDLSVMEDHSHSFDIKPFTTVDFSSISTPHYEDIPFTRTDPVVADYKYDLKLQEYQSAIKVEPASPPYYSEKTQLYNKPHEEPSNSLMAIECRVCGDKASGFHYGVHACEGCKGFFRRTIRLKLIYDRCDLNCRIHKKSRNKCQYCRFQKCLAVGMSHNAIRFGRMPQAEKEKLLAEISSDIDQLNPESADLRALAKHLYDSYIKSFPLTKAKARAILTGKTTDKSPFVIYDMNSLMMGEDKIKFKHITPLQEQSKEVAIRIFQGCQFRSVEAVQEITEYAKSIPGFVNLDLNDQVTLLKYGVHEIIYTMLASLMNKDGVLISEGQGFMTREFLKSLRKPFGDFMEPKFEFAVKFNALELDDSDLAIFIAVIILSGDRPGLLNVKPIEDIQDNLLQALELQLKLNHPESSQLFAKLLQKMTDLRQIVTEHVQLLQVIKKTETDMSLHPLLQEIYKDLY
Sequence of E-selectin (Homo sapiens) (P16581 whole entry, looked up): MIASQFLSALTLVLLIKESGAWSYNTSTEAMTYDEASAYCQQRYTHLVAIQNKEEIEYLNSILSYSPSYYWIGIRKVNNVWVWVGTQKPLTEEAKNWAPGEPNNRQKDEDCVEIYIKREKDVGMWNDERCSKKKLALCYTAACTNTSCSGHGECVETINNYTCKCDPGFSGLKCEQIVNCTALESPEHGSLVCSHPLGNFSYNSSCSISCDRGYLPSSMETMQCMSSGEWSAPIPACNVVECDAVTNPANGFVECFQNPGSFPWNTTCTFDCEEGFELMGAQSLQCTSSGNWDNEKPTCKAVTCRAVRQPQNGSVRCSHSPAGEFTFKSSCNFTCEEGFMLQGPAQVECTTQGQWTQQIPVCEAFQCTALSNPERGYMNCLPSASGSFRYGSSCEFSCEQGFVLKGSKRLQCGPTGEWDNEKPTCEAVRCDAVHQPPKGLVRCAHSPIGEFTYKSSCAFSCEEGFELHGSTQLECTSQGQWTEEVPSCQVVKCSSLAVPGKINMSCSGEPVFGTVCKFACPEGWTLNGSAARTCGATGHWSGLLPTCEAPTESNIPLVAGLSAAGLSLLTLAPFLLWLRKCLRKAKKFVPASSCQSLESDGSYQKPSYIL
Sequence of human Retinoic Acid Receptor beta (RARb), RARB (gene 5915) (P10826 whole entry, looked up, the tested form may be a part): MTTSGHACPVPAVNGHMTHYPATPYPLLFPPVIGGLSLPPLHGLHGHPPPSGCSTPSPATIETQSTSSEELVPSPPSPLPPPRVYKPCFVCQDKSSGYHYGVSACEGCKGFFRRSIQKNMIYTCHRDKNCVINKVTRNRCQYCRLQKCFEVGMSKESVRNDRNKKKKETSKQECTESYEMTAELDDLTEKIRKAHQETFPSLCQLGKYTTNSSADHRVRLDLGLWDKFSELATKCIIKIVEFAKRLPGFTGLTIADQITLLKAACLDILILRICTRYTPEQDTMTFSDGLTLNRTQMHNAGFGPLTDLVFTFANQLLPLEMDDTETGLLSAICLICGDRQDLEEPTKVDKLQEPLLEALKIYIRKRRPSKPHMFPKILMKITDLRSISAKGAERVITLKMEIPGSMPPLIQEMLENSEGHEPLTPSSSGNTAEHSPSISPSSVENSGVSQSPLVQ
Sequence of Nuclear receptor subfamily 1 group I member 2 (Homo sapiens) (O75469 whole entry, looked up, the tested form may be a part): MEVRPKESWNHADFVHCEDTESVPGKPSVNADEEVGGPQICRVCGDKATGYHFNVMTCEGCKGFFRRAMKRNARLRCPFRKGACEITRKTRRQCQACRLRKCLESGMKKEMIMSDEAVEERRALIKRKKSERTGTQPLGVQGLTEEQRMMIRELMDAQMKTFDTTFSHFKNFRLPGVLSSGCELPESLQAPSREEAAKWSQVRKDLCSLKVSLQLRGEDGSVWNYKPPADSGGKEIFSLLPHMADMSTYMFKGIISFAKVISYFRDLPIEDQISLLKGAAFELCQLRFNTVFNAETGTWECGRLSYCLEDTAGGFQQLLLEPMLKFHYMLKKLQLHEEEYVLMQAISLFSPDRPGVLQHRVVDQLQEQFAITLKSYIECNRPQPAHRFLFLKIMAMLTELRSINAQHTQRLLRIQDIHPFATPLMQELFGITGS
Sequence of human Thyroid Receptor alpha (THRa1), THRA (gene 7067) (P10827 whole entry, looked up, the tested form may be a part): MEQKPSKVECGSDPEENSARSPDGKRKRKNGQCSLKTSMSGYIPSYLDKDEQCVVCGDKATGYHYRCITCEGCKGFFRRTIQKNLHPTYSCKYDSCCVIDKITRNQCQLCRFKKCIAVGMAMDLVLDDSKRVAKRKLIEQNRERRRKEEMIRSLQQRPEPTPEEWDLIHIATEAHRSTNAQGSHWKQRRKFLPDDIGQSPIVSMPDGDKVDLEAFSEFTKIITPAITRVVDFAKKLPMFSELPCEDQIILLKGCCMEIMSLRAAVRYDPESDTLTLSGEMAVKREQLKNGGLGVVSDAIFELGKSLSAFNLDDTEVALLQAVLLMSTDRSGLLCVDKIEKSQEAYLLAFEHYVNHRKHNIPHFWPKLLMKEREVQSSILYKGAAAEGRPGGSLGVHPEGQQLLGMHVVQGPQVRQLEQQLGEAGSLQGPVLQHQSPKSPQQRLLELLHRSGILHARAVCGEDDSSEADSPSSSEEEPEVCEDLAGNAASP
Sequence of human RAR-related Orphan Receptor gamma (RORg), RORC (gene 6097) (P51449 whole entry, looked up, the tested form may be a part): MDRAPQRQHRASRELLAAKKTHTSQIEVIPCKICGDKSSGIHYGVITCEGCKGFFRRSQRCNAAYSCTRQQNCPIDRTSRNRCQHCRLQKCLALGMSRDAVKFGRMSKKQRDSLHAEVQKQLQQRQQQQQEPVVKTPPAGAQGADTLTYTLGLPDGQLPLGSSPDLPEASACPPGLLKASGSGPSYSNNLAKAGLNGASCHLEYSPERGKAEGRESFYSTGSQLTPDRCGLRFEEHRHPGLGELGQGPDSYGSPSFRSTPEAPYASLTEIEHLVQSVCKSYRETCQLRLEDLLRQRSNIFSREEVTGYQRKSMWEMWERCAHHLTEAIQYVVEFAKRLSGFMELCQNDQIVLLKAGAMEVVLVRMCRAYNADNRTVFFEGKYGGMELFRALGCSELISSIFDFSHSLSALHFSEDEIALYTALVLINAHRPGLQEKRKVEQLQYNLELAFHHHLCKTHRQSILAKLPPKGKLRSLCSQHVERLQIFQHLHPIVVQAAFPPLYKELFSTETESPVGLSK

`Cc1cc(C)nc(Nc2ccccc2)n1`: the outcome in [1], in experiment [2], in experiment [3], in experiment [4], in experiment [5] and in experiment [6] was inactive. The compound was called inactive in experiment [7], in experiment [8], in [9], in experiment [10], in [11] and in [12]. The compound was called inactive in experiment [13], in [14], in [15], in experiment [16] and in [17].
Usually AC50 stands for the concentration giving half of the maximal activity seen. As for `CCOC(=O)C(C)OC(=O)c1cc(Oc2ccc(C(F)(F)F)cc2Cl)ccc1[N+](=O)[O-]` (configuration not stated), the result in experiment [1], in experiment [2], in experiment [5], in [8], in experiment [10] and in experiment [18] was inactive. For the same compound, the outcome in [13], in experiment [14] and in experiment [15] was inactive. Moreover, the AC50 in experiment [3] is 1.57 µM (active); in experiment [9], 14.1 µM (active); in [16], 10.6 µM (active); in experiment [17] it was 6.5 µM (active).
As for `CCCCC(C#N)(Cn1cncn1)c1ccc(Cl)cc1` (configuration not stated), the result in experiment [1], in experiment [2], in experiment [3], in [5], in experiment [6] and in experiment [8] was inactive. The outcome in [9], in experiment [10], in experiment [18], in experiment [19], in [13] and in [15] was inactive. The outcome in experiment [20], in [16] and in [17] was inactive. Also, in [7], the AC50 is 19.7 µM (active).
As to `CS(=O)(=O)c1cc(C(F)(F)F)ccc1C(=O)c1cnoc1C1CC1`, the outcome in experiment [1], in [2], in experiment [3], in [5], in experiment [6] and in experiment [7] was inactive. In addition, the outcome in experiment [8], in [10], in experiment [18], in experiment [19], in experiment [12] and in [13] was inactive. The result in experiment [15], in experiment [16] and in experiment [17] was inactive. Further, in experiment [9], the AC50 is 14.2 µM (active).
